# Data as given in PubChem BioAssay (NCATS).
# Active and inactive are the calls of the source. The call rests on the fitted dose curve.
# Target: Catechol O-methyltransferase (Homo sapiens) (UniProt P21964)
# Assay: Confirmatory Screen for Target Class Profiling of Small Molecule Inhibitors of Methyltransferases (AID 1745852); on activity change, negative = inhibition: on the % scale 0 is the no-effect control and ±100 the full control effect
# Conditions: MTase-Glo luminescence, SAH detection, recombinant enzyme; measured here: COMT max response; stronger effect = lower value
# Potency means the concentration at half of the fitted maximal effect.
# Chain of Catechol O-methyltransferase (Homo sapiens) (P21964 whole entry, looked up): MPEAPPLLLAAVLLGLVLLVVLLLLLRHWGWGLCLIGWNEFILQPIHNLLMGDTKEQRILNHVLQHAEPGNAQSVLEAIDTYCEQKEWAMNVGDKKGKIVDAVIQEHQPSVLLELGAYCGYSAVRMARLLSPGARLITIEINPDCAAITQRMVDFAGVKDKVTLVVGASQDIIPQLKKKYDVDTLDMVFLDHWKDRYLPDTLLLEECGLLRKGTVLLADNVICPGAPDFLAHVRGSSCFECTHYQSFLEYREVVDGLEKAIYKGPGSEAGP
row,Compound,activity
1,CC(C)Cn1c(=O)c2ccccc2n2c(=O)n(CC(=O)c3cccc(Cl)c3)nc12,-9.22%
2,CC1(C(=O)NC2CCCCCC2)Cn2c(cc3occc32)C(=O)N1Cc1ccc2c(c1)OCO2 (stereo not given),-5.04%
3,Cc1ccc2c(c1)c(=O)[nH]c1c(C(=O)NCc3ccc4c(c3)OCO4)sc(=S)n12,-32.7%
4,Cc1nc2cccnc2n1CC1CCCN(S(=O)(=O)c2ccc3c(c2)OCCO3)C1 (stereo not given),2.68%
5,Cc1nc(NC(=O)C2CC(=O)N(c3n[nH]c4cc(Br)ccc34)C2)sc1C (stereo not given),11.1%
6,CN(C)CCNC(=O)c1ccnc(-c2nnc3ccc(N(C)c4ccccc4)nn23)c1,-5.96%
7,COc1ccc(CCN2C(=O)c3cc4oc(C)cc4n3CC2(C)C(=O)NC2CCCCC2)cc1OC (stereo not given),-7.54%
8,CC(C)NC(=O)c1ccccc1OCC1CCCN(Cc2cn(C)c3ccccc23)C1 (stereo not given),8.45%
9,O=C1c2ccccc2C(=O)c2cc(S(=O)(=O)Nc3ccc(Br)cc3)ccc21,0.0189%
10,CC(C)CCn1c(=O)c2ccccc2n2c(CCC(=O)N3CCN(c4ccccc4F)CC3)nnc12,1.06%
11,COc1cccc(NC(=O)Cn2c(=O)oc3cc(S(=O)(=O)N4CCCC4)ccc32)c1,3.1%
12,CCN(CC)CCNC(=O)CCc1nnc2n(Cc3ccc(C)cc3)c(=O)c3ccccc3n12,-5.02%
13,CC1CC(C)CN(S(=O)(=O)c2ccc3c(c2)oc(=O)n3CC(=O)Nc2ccc(F)cc2)C1 (stereo not given),4.26%
14,COc1cc(F)ccc1-c1cc(-c2ccc(=O)[nH]c2)c2cncn2c1,-95.1%
15,O=C1c2ccccc2C(=O)c2c1cccc2S(=O)(=O)Nc1ccc(Cl)cc1,0.0726%
16,CC1(C(=O)NC2CCCC2)Cn2c(c(-n3cccc3)c3ccccc32)C(=O)N1Cc1ccccn1 (stereo not given),1.3%
17,O=C(NCc1cccc(F)c1)c1nc2c(o1)CCN(CC1CCCC1)CC2,5.53%
18,Cc1ccc(-c2ccc(N)nc2)c2cccnc12,-62.1%
19,O=C(CCc1nnc2n(CCc3ccccc3)c(=O)c3ccccc3n12)NCCCN1CCCCC1,-0.192%
20,CCc1cccc(NC(=O)Cn2c(=O)oc3cc(S(=O)(=O)N4CC(C)CC(C)C4)ccc32)c1 (stereo not given),3.4%

row,Compound,activity
1,Cn1c(COc2cccc(CN3CCCC3)c2Cl)nnc1C1CC(N)C1 (stereo not given),0.772%
2,CCn1cc(CN2CCN(C(=O)c3cccs3)CC2)ccc1=O,0.352%
3,CN1CCC(N2C[C@@H]3C[C@H]2C(=O)N(CC2CC2)c2ccccc2O3)CC1,4.01%
4,COc1cccc(-c2ccccc2NC(=O)C2CCN(CC=C(C)C)CC2)c1,0.831%
5,O=C(NCCc1ccccc1)N1CCn2cccc2C1Cc1ccccc1 (stereo not given),0.987%
6,CN(Cc1ccccc1)C1(C(=O)NC2CCC(O)CC2)Cc2ccccc2C1 (stereo not given),2.67%
7,CN1CCC(N2CC[C@H](c3nc4ccccc4[nH]3)C2)CC1,-6.53%
8,CC(C)CCn1c(=O)c2ccccc2n2c(CCC(=O)N3CCN(Cc4ccccc4)CC3)nnc12,3.34%
9,Cc1nc2c3ccccc3n3c(CCCC(=O)NCCCN(C)Cc4ccccc4)nnc3n2n1,-2.29%
10,O=C(NCCCN1CCc2ccccc2C1)C1CCc2ncc(-c3ccc(F)cc3)n2C1 (stereo not given),-4.39%
11,Cc1c(OCc2ccc(C(=O)O)o2)ccc2c(-c3ccccc3)cc(=O)oc12,-33.2%
12,O=C(CCCc1nnc2n3nc(-c4ccccc4)nc3c3ccccc3n12)NCCCN1CCCCC1,-1.71%
13,COc1ccc(CCN2C(=O)c3cc4occc4n3CC2(C)C(=O)NC2CCCCC2)cc1OC (stereo not given),2.48%
14,O=C(CCc1nnc2n(CCc3ccccc3)c(=O)c3ccccc3n12)N1CCC(N2CCCCC2)CC1,4.18%
15,Cc1oc(C(=O)O)cc1COc1ccc2c(-c3ccccc3)cc(=O)oc2c1C,-34.8%
16,Cc1noc(C)c1-c1cc2c(cc(C)n2CCN(C)C)c(Nc2ccncn2)n1,-14.2%
17,COc1ccc(CCN2C(=O)c3ccc(-c4ccco4)n3CC2(C)C(=O)NC2CCCC2)cc1OC (stereo not given),-9.3%
18,NC(=O)C1(N2CCCCC2)CCN(c2nc3c(S(=O)(=O)c4ccccc4)nnn3c3ccccc23)CC1,-1.9%
19,Cn1c(=O)n(C)c2cc(S(=O)(=O)Nc3cc4c(cc3NCc3ccccc3)n(C)c(=O)n4C)ccc21,-26%
20,Fc1cccc(-c2nnn3c2nc(NCCc2ccccc2)c2ccccc23)c1,-4.7%

# Target: Guanidinoacetate N-methyltransferase (Homo sapiens) (UniProt Q14353)
# Assay: as above
# Conditions: MTase-Glo luminescence, SAH detection, recombinant enzyme; activity change, negative = inhibition: at 57.3 µM (top of the series) unless noted; series mostly up to 57.3 µM
Compound,"activity change, negative = inhibition",Potency
CC(C)Cn1c(=O)c2ccccc2n2c(=O)n(CC(=O)c3cccc(Cl)c3)nc12,-5.46%,
CC1(C(=O)NC2CCCCCC2)Cn2c(cc3occc32)C(=O)N1Cc1ccc2c(c1)OCO2 (stereo not given),,inactive
Cc1ccc2c(c1)c(=O)[nH]c1c(C(=O)NCc3ccc4c(c3)OCO4)sc(=S)n12,,17.1 µM (active)
Cc1nc2cccnc2n1CC1CCCN(S(=O)(=O)c2ccc3c(c2)OCCO3)C1 (stereo not given),-0.116%,
Cc1nc(NC(=O)C2CC(=O)N(c3n[nH]c4cc(Br)ccc34)C2)sc1C (stereo not given),3.17%,
CN(C)CCNC(=O)c1ccnc(-c2nnc3ccc(N(C)c4ccccc4)nn23)c1,-11.8% [at 85.7 µM],
COc1ccc(CCN2C(=O)c3cc4oc(C)cc4n3CC2(C)C(=O)NC2CCCCC2)cc1OC (stereo not given),-4.8%,
CC(C)NC(=O)c1ccccc1OCC1CCCN(Cc2cn(C)c3ccccc23)C1 (stereo not given),14.4%,
O=C1c2ccccc2C(=O)c2cc(S(=O)(=O)Nc3ccc(Br)cc3)ccc21,-0.0818%,
CC(C)CCn1c(=O)c2ccccc2n2c(CCC(=O)N3CCN(c4ccccc4F)CC3)nnc12,0%,
COc1cccc(NC(=O)Cn2c(=O)oc3cc(S(=O)(=O)N4CCCC4)ccc32)c1,0.138%,
CCN(CC)CCNC(=O)CCc1nnc2n(Cc3ccc(C)cc3)c(=O)c3ccccc3n12,-3.03%,
CC1CC(C)CN(S(=O)(=O)c2ccc3c(c2)oc(=O)n3CC(=O)Nc2ccc(F)cc2)C1 (stereo not given),0%,
COc1cc(F)ccc1-c1cc(-c2ccc(=O)[nH]c2)c2cncn2c1,-5.99% [at 85.7 µM],
O=C1c2ccccc2C(=O)c2c1cccc2S(=O)(=O)Nc1ccc(Cl)cc1,-0.67%,
CC1(C(=O)NC2CCCC2)Cn2c(c(-n3cccc3)c3ccccc32)C(=O)N1Cc1ccccn1 (stereo not given),1.85%,
O=C(NCc1cccc(F)c1)c1nc2c(o1)CCN(CC1CCCC1)CC2,18.3% [at 85.7 µM],
Cc1ccc(-c2ccc(N)nc2)c2cccnc12,1.37%,
O=C(CCc1nnc2n(CCc3ccccc3)c(=O)c3ccccc3n12)NCCCN1CCCCC1,0%,
CCc1cccc(NC(=O)Cn2c(=O)oc3cc(S(=O)(=O)N4CC(C)CC(C)C4)ccc32)c1 (stereo not given),0%,

Compound,"activity change, negative = inhibition",Potency
Cn1c(COc2cccc(CN3CCCC3)c2Cl)nnc1C1CC(N)C1 (stereo not given),-2.28%,
CCn1cc(CN2CCN(C(=O)c3cccs3)CC2)ccc1=O,-2.5%,
CN1CCC(N2C[C@@H]3C[C@H]2C(=O)N(CC2CC2)c2ccccc2O3)CC1,2.68% [at 85.7 µM],
COc1cccc(-c2ccccc2NC(=O)C2CCN(CC=C(C)C)CC2)c1,3.69%,
O=C(NCCc1ccccc1)N1CCn2cccc2C1Cc1ccccc1 (stereo not given),,inactive
CN(Cc1ccccc1)C1(C(=O)NC2CCC(O)CC2)Cc2ccccc2C1 (stereo not given),3.98%,
CN1CCC(N2CC[C@H](c3nc4ccccc4[nH]3)C2)CC1,-8.47% [at 114 µM],
CC(C)CCn1c(=O)c2ccccc2n2c(CCC(=O)N3CCN(Cc4ccccc4)CC3)nnc12,0%,
Cc1nc2c3ccccc3n3c(CCCC(=O)NCCCN(C)Cc4ccccc4)nnc3n2n1,0%,
O=C(NCCCN1CCc2ccccc2C1)C1CCc2ncc(-c3ccc(F)cc3)n2C1 (stereo not given),-6.35%,
Cc1c(OCc2ccc(C(=O)O)o2)ccc2c(-c3ccccc3)cc(=O)oc12,,24.1 µM (active)
O=C(CCCc1nnc2n3nc(-c4ccccc4)nc3c3ccccc3n12)NCCCN1CCCCC1,0%,
COc1ccc(CCN2C(=O)c3cc4occc4n3CC2(C)C(=O)NC2CCCCC2)cc1OC (stereo not given),0%,
O=C(CCc1nnc2n(CCc3ccccc3)c(=O)c3ccccc3n12)N1CCC(N2CCCCC2)CC1,0.438%,
Cc1oc(C(=O)O)cc1COc1ccc2c(-c3ccccc3)cc(=O)oc2c1C,,27.1 µM (active)
Cc1noc(C)c1-c1cc2c(cc(C)n2CCN(C)C)c(Nc2ccncn2)n1,-6.67% [at 85.7 µM],
COc1ccc(CCN2C(=O)c3ccc(-c4ccco4)n3CC2(C)C(=O)NC2CCCC2)cc1OC (stereo not given),-6.46%,
NC(=O)C1(N2CCCCC2)CCN(c2nc3c(S(=O)(=O)c4ccccc4)nnn3c3ccccc23)CC1,0%,
Cn1c(=O)n(C)c2cc(S(=O)(=O)Nc3cc4c(cc3NCc3ccccc3)n(C)c(=O)n4C)ccc21,,21.5 µM (active)
Fc1cccc(-c2nnn3c2nc(NCCc2ccccc2)c2ccccc23)c1,-1.64%,
